Screening data: PubChem, The Scripps Research Institute Molecular Screening Center
Hits are enriched below; roughly 2.9% of the tested compounds scored in any of these assays.
PAFAH1B3 FP inh – blocks human PAF acetylhydrolase 1B catalytic subunit 3. Q15102. recombinant PAFAH1B3, FP-rhodamine probe, fluorescence polarization. inhibition, % at 3.39 µM. 0.28% of 340,000 active;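 active = inhibition above the screen-wide average of all tested compounds plus 3 SD, cut at about 25% in these data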;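 note: 0% = enzyme with DMSO only and 100% = wells lacking PAFAH1B3 protein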
pPAFAH FP inh – inhibitors of human plasma PAF acetylhydrolase (pPAFAH). inhibition, % at 3.39 µM. recombinant pPAFAH, FP-rhodamine probe fluorescence polarization. Q13093. 1.5% of 330,000 active. AID 463082;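 active = inhibition above the mean inhibition across the screen plus 3 SD, cut at about 25% in these data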;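 note: inhibitors block binding of the rhodamine activity-based probe so polarization drops; 0% = enzyme with DMSO and 100% = wells lacking pPAFAH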
PAFAH2 FP inh – inhibitors of human PAFAH2; Q99487; recombinant PAFAH2, FP-rhodamine activity probe, fluorescence polarization; inhibition, % at 3.39 µM; 0.99% of 340,000 active; AID 492956;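 active = inhibition above the mean over all tested compounds plus 3 SD, cut at about 30% in these data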;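 note: inhibitors block probe labeling of enzyme so polarization drops; 0% = enzyme with DMSO and 100% = wells lacking PAFAH2 protein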
Fam108B inh – Fam108B inhibition, counter-screen for RBBP9 inhibitors. inhibition, % at 9.51 µM. AID 1947. recombinant Fam108B, FP-Rh probe fluorescence polarization. 0.33% of 300,000 active;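 active = inhibition above the screen mean inhibition plus 3 SD, computed separately per campaign, cut at about 18% in these data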;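 note: inhibitors lower polarization as less probe binds the enzyme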
PME-1 inh – blocks human protein phosphatase methylesterase 1 | Q9Y570 | recombinant PME-1, FP-Rh probe fluorescence polarization | inhibition, % at 5.9 µM | 0.53% of 320,000 active;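 active = inhibition above the campaign mean of all compounds plus 3 SD, cut at about 26% in these data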;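 note: competitive labeling of PME-1 active site by serine hydrolase directed probe; 0% = PME-1 with DMSO and 100% = wells lacking PME-1 enzyme; inhibitors block probe labeling so polarization falls and inhibition rises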
Target sequence (Q9Y570 whole entry, looked up): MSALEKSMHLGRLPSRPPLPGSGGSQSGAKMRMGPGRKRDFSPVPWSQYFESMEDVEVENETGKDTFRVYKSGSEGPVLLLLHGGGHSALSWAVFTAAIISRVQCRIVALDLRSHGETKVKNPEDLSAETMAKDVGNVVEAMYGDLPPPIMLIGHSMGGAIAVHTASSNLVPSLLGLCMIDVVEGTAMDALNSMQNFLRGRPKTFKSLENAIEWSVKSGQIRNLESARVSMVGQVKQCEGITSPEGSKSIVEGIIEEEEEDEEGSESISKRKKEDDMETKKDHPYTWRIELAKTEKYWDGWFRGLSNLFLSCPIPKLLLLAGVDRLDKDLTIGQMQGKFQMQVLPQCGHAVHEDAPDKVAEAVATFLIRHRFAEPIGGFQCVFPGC
PAFAH1B2 FP inh – blocks human PAF acetylhydrolase 1b catalytic subunit 2; P68402; recombinant PAFAH1B2, FP-rhodamine activity probe, fluorescence polarization; inhibition, % at 3.39 µM; 1.2% of 340,000 active;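 active = inhibition above the mean of all tested compounds plus 3 SD, cut at about 24% in these data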;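 note: 0% = enzyme with DMSO and 100% = wells lacking PAFAH1B2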
PAFAH2 confirm – PAFAH2 (human) inhibition, confirmed | inhibition, % at 3.39 µM | shares compounds with PAFAH2 FP inh | AID 493030 | recombinant PAFAH2, FP-rhodamine activity probe, fluorescence polarization | 65% of 2,300 active;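 active = mean inhibition over three repeats above a set limit taken from the earlier primary screen, cut at about 30% in these data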;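 note: inhibitor blocks binding of rhodamine activity probe so polarization falls; 0% = enzyme with DMSO and 100% = wells lacking PAFAH2 protein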
The depositor's hits bear a star; / = no result given.

SMILES	PAFAH1B3 FP inh	pPAFAH FP inh	PAFAH2 FP inh	Fam108B inh	PME-1 inh	PAFAH1B2 FP inh	PAFAH2 confirm
C=CCNC(=O)c1onc(CSc2cc(C)cc(C)c2)c1C(=O)O	4.5	0.1	37.8*	-4.7	1.3	6.4	23.4
Cc1cc(C)c(S(=O)(=O)N2CCN(C(=O)CN3C(=O)NC4(CCCC4)C3=O)CC2)c(C)c1	-0.7	2.4	-5.4	4.0	-1.6	2.4	/
CC1(C)CC(=O)C/C(=N/NC(=O)COc2ccc(Cl)cc2Cl)C1	10.8	10.6	39.8*	-3.3	-4.4	-1.6	21.8
COc1ccccc1-n1c(C)c2c(OC)cccc(=O)c2c1C	4.6	12.7	39.0*	3.1	3.6	3.9	54.8*
CCN1C(=O)[C@@H]2[C@@H](c3ccc(-c4ccc(Cl)c(Cl)c4)c(OC)c3)N3CCCC[C@@]3(C(=O)OC)[C@@H]2C1=O	1.2	-0.8	-3.5	-2.5	-0.7	-0.2	/
Cc1ccc(S(=O)(=O)N(C)C)cc1NC(=O)COC(=O)CNC(=O)C12CC3CC(CC(C3)C1)C2	3.5	5.8	-1.5	-1.7	3.5	4.3	/
Cc1ccc(OCCOC(=O)c2sc(=S)n(C)c2C)cc1	-5.9	-0.5	2.5	13.1	-4.6	10.5	/
COC(=O)C(N)Cc1ccc(O)c(O)c1 (stereo unspecified)	7.2	13.5	-3.2	-0.5	8.7	1.0	/
Cc1ccsc1C(=O)OCC(=O)NCCC1=CCCCC1	-2.4	8.6	31.9*	-2.5	-2.0	0.3	25.4
COc1ccc(CNS(=O)(=O)c2ccccc2Br)cc1	/	0.7	/	2.0	6.3	/	/
O=C1OC(C(=O)NCc2ccccc2)Cc2ccccc21 (stereo unspecified)	11.8	1.2	34.8*	-2.5	-0.3	4.6	20.1
Cc1nc(N2CCCCC2)nc(N2CCCCC2)c1C=O	-6.5	-1.7	-4.4	0.3	-2.7	2.1	/
CCCC(C)NC(=O)CSc1nnc2ccccn12 (stereo unspecified)	-2.5	0.5	1.9	-2.7	-6.3	3.4	/
COc1cc(C(=O)OCC(=O)Nc2cccc(S(=O)(=O)N3CCOCC3)c2)ccc1OCC(C)C	4.9	4.1	46.4*	-2.4	-12.5	-2.9	43.7*
CSCC[C@H](NC(=O)Nc1ccc(Oc2ccccc2)cc1)C(=O)O	6.7	1.0	37.5*	-1.0	-1.3	6.2	22.3
Cc1c(NS(=O)(=O)c2cccc(C(=O)OCC(=O)N(C)C3CCCCC3)c2)c(=O)n(-c2ccccc2)n1C	2.3	5.4	33.7*	-4.5	0.1	2.5	20.7
COC(=O)COc1ccc(S(=O)(=O)Nc2ccc3c(c2)OCCO3)cc1C	3.7	5.6	2.3	-6.5	2.5	4.3	/
O=C1CCCCC1Nc1ccc(Br)cc1 (stereo unspecified)	1.7	/	2.3	/	/	1.5	/
CCCc1c(C(=O)NNc2ccc(C)cc2)cnn1-c1ccccc1	-1.1	4.2	33.1*	2.2	2.5	4.0	13.9
COc1cc(N)c(Cl)cc1C(=O)OCC(=O)N(C)C1CCCCC1	8.6	3.1	54.8*	/	-2.4	6.7	30.5*
COc1ccccc1NS(=O)(=O)c1ccc(O)c(C(=O)OCC(=O)N2c3ccccc3CC2C)c1 (stereo unspecified)	4.3	13.0	56.8*	-6.0	-4.3	13.9	46.8*
N#C/C(=C\c1ccc(O)c(O)c1)C(=O)N1CCc2ccccc21	23.1	3.4	48.7*	5.6	3.3	10.1	33.2*
COc1ccccc1NS(=O)(=O)c1ccc(O)c(C(=O)OCC(=O)N2CCc3ccccc32)c1	1.0	19.6	44.8*	-18.8	0.9	9.6	28.1
O=C(COC(=O)c1ccccc1Br)NCCc1ccc(F)cc1	1.7	7.8	-5.1	1.9	4.5	-0.1	/
Cc1nn2c3c(cnc2c1-c1ccccc1)C(=O)CCC3	8.2	-5.5	-4.2	-0.2	-2.1	2.9	/
CCN(CC)c1ccc(S(=O)(=O)N2CCOCC2)cc1NC(=O)COC(=O)/C=C/c1ccccc1	0.7	/	57.3*	/	/	5.3	42.3*
CN(Cc1ccccc1)CC(O)COc1ccc(CNCc2ccc(Cl)s2)cc1 (stereo unspecified)	-0.1	3.4	6.7	0.9	-5.0	3.0	/
CCOC(=O)CC(c1ccc(N)cc1)n1c(C)ccc1C (stereo unspecified)	-2.3	-1.1	2.7	-0.2	-3.1	1.5	/
